The structures appear in SMILES notation. This is part of a sample that, as a whole, favours compounds with a hit. Of some 83,000 tested, about 20% had one in any assay.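 Cells were grown in 96-well plates and exposed to the test compound at a single concentration for 48 hours; results are reported as percent growth, with values below 10 considered active.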 Values without a mark were called inactive. Calls of active or inactive are those of the source.

The assay concerns SK-MEL-28 melanoma. The assay is described as follows: NCI-60 one-dose screen, 48 h (100 = growth as untreated, 0 = no growth, -100 = all killed). The note with it: 10 µM unless noted.
For the compound `CN(C)CCCNc1nc(-c2cccc(C(Cl)(Cl)Cl)c2)nc(C(Cl)(Cl)Cl)n1`, the growth is 103%.
In the case of `CC1(C)CC[C@]2(C(N)=O)CC[C@]3(C)C(=CC[C@@H]4[C@@]5(C)C/C(=C/c6ccncc6)C(=O)C(C)(C)[C@@H]5CC[C@]43C)[C@@H]2C1`, the growth was -64.7% [100 µM] (active).
On to `COc1ccc(N(c2nc(-c3ccc([N+](=O)[O-])cc3)cs2)C(C)C)cc1`, for which the growth was 103%.
On to `CCOc1ccc(/C=C(\C#N)c2cc3ccccc3[nH]2)cc1`, for which the growth was 69.7%.
Take `c1coc2occoc=2o1`: the growth is 112%.
On to `COc1cc2c(c(OC)c1)C1c3cc(OC)ccc3NC(=O)N1CC2` (configuration not stated), for which the growth is 88.9%.
For `CCC(C)[C@H](NC(=O)NC(=O)NC(=O)CI)C(=O)OC` (some centres not stated), the growth is 87.7%.
